Data on 2 compounds can be found in PubChem BioAssay.

The structures appear in SMILES notation. Values joined by “and” are separate entries in the source; they are usually repeats but may differ in a detail not shown here. Equal entries are not always repeated. For some assays here: Measured potencies and affinities stand elsewhere. Active and inactive are the calls of the source. Unless noted, how the calls were made is not given here.

Experiment [1] can be described thus: antimalarial activity against Dd2 strain (AID 2302;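 active means growth inhibition above 50% at the single 2 µM test dose, taken to imply half-maximal potency below 2 µM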;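 further: 0% = DMSO untreated growth and 100% = chloroquine plus artemisinin killed control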). The settings on record: P. falciparum Dd2 in RBCs, LDH growth readout, 72 h; at 2 µM; stronger effect = higher value.
A short description of experiment [2]: human hepatoma cell viability loss – ATP luminescence, cytotoxicity control for P. falciparum antimalarial project, primary screen (AID 2303;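 active means inhibition above 50%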;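 further: 0% = DMSO wells and 100% = digitonin-killed cells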). The settings on record: HepG2 viability, 24-48 h, at 10 µM, stronger effect = higher value.
The target of experiment [3] is L-lactate dehydrogenase (Plasmodium falciparum (isolate CDC / Honduras)) (UniProt Q27743). Description: PfLDH activity inhibition – cell lysate, 3D7 strain, counter-screen for P. falciparum growth inhibition project (AID 2304).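 Further: 0% = vehicle and 100% = reference inhibitor.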 Conditions: P. falciparum 3D7 crude extract, LDH APAD/NBT absorbance; at 2 µM; stronger effect = higher value. (A counterscreen serves to expose hits that act by an unwanted route or on another target.)

Experiment [4] is described as follows: inhibition of 3D7 malaria parasite growth – strain 3D7 (AID 2306).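 Further: 0% = DMSO wells and 100% = chloroquine plus artemisinin control wells.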 The settings on record: P. falciparum 3D7 erythrocytic growth, LDH absorbance, 72 h; at 2 µM; stronger effect = higher value.
Experiment [5] addresses 6-phosphogluconate dehydrogenase, decarboxylating (Homo sapiens) (UniProt P52209). Description: inhibition of human phosphogluconate dehydrogenase – biochemical, recombinant enzyme, NADPH absorbance, primary screen (AID 1159550;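 active means at least 20% inhibition of 6-phosphogluconate dehydrogenase activity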). Conditions: recombinant 6PGD, NADPH absorbance 341 nm; at 10 µM; stronger effect = higher value.
In experiment [6] the target is Calcium-dependent protein kinase 1 (Plasmodium falciparum (isolate 3D7)) (UniProt P62344). Nature of the experiment: PfCDPK1 kinase inhibitors, biochemical, TCAMS library (AID 1159585; cut-off not given, nearly all actives have IC50 up to about 0.98 µM;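 further: inhibitors leave more ATP so luminescence rises with inhibition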). Conditions: recombinant PfCDPK1, Kinase-Glo ATP depletion luminescence. Background: In Kinase-Glo more light means more ATP remaining.
For experiment [7], the target named is Plasmodium falciparum protein kinase 6 (PK6, PF3D7_1337100) (UniProt Q8IDW1). Nature of the experiment: PfPK6 kinase inhibitors, biochemical, TCAMS library (AID 1159586). Conditions: recombinant PfPK6, Kinase-Glo ATP depletion luminescence.
Experiment [8] has as its target Protein kinase 7 (PK7), Plasmodium falciparum 3D7 (PF3D7_0213400) (UniProt Q7YTF7). Description: inhibition of Plasmodium PK7 catalytic activity – biochemical, TCAMS antimalarial set, Kinase-Glo luminescence (AID 1159587). Conditions: recombinant PfPK7, Kinase-Glo ATP depletion luminescence.
Experiment [9] deals with Calcium-dependent protein kinase 4 (Plasmodium falciparum (isolate 3D7)) (UniProt Q8IBS5). Description: PfCDPK4 kinase inhibitors, biochemical, TCAMS library (AID 1159588; cut-off not given, nearly all actives have IC50 up to about 0.91 µM). Conditions: recombinant PfCDPK4, Kinase-Glo ATP depletion luminescence.
The target in experiment [10] is NAD(+) hydrolase SARM1 (Homo sapiens) (UniProt Q6SZW1). Description: blocking NAD cleavage by SARM1 SAM-TIR – cell lysate, NAD-Glo luminescence (AID 1508614;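 active means compound whose remaining NAD level is above about 45 nM, limit read from the data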). Conditions: SAM-TIR HEK293T lysate NADase, at 1 µM, stronger effect = higher value.
In experiment [11] the target is Mitogen-activated protein kinase 7 (Homo sapiens) (UniProt Q13164). Description: Gal4-ERK5 driven luciferase induction – cell-based, HTS, primary screen (AID 1508626;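 active means luciferase signal above three times the same-plate solvent-only control wells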;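 further: luciferase driven by Gal4-ERK5 fusion binding five Gal4 sites before minimal TATA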). The settings on record: HeLa Gal4-ERK5 transactivation, 18 h, at 5 µM, stronger effect = higher value.
A short description of experiment [12]: blockers of polyQ-driven CASP3 activation – cell-based (AID 1583). Conditions: polyglutamine-induced caspase-3 activation, cell assay; stronger effect = higher value;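 tested at 10 µM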.
Experiment [13] can be described thus: yeast 75Q aggregation reduction – 75Q-TubU reporter (AID 1593). The settings on record: Yeast 75Q polyglutamine aggregation reporter.
The nature of experiment [14]: restoration of touch response, mutant HTT neurons – whole organism, C. elegans mechanosensory neurons, N-terminal huntingtin (AID 1599). Conditions: C. elegans polyQ-huntingtin mechanosensory neurons, stronger effect = higher value.
The nature of experiment [15]: blockers of cytochrome c efflux from mitochondria – biochemical, purified mitochondria (AID 1603).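 Further: mouse liver mitochondria challenged with calcium chloride; signal normalized to the plate average as 100%.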 Conditions: stronger effect = lower value.
Experiment [16] in a line: polyglutamine aggregate formation blockers (AID 1604). Conditions: polyglutamine-induced protein aggregation inhibition assay; stronger effect = higher value; tested at 2.5 µM.
Experiment [17] is described as follows: glutamate transport activators, MN-1 cells, MN-1 cell line (AID 1612).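 Further: tested at 1 µM final; 0% = mean of DMSO vehicle wells on each plate; positive means more glutamate uptake than control and negative means less.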 Conditions: MN-1 motor neuron cells, stronger effect = higher value.
Experiment [18] can be described thus: 75Q-TubH aggregate inhibition, S. cerevisiae, yeast (AID 1616). The settings on record: S. cerevisiae 75Q-TubH polyglutamine aggregation suppression; stronger effect = higher value.
A short description of experiment [19]: P. berghei load reduction in hepatocytes – cell-based, HepG2, luciferase luminescence, HepG2 viability, primary screen (AID 624349; in the data active means parasite load remaining mostly below about 12%, no sharp cut-off; inactive means mostly above about 10%;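 further: 100% = mean of DMSO negative control wells on the same plate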). Conditions: P. berghei liver stage in HepG2, luciferase luminescence, concentration not given here; parasite load remaining: stronger effect = lower value; viability: measured here: HepG2 viability without parasites.
The nature of experiment [20]: EMT-state selective cytotoxicity in co-culture – imaging, PC-3E GFP, TEM4-18 mCherry, primary screen (AID 1345086;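 active means compounds killing one labelled cell type while sparing the other, by normalised counts and ratio limits, not self-fluorescent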;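 further: cells exposed to compound for 72 h before imaging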;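 on red/green cell ratio (normalised): normalised mesenchymal count divided by normalised epithelial count so high means epithelial killing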). The settings on record: PC-3E GFP / TEM4-18 mCherry co-culture, imaging cell counts, at 1 µM.
The test system of experiment [21] is Aerobactin synthetase IucA (Klebsiella pneumoniae). Description: inhibition of K. pneumoniae IucA enzyme – biochemical, Tocris library, absorbance (AID 1345561).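 Further: 100% = enzyme without compound and 0% = no enzyme.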 Conditions: purified IucA enzyme assay, absorbance (OD) read-out; stronger effect = lower value;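 tested at 8 µM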.
Experiment [22] concerns Aerobactin synthetase IucA (Klebsiella pneumoniae hvKP1). Description: IucA enzyme inhibition, primary screen, biochemical, Spectrum library (AID 1346200).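 Further: 100% = wells without compound and 0% = wells lacking enzyme.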 The settings on record: malachite green pyrophosphate, A620, at 8 µM, stronger effect = lower value.
Experiment [23] in a line: viability loss with induced miR-34 in A549 – imaging, A549 dox-inducible miR-34, nuclei and caspase counts, primary screen (AID 1347080;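 active means compounds whose cell count with miR-34 switched on is under 0.7 times the count with it off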). The settings on record: A549 miR-34 inducible, Hoechst nuclei count, 48 h.
Experiment [24] in a line: chitosan synthesis blockers in C. neoformans – flow cytometry, Cibacron Brilliant Red staining (AID 1347148).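 Further: compound exposure lasted three days at 37 degrees C.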 Conditions: Cryptococcus neoformans chitosan, stronger effect = lower value; at 10 µM unless noted.
Experiment [25] is described as follows: galactose survival enhancers in mitochondrial complex I cybrids – cell-based, galactose medium, ATP luminescence, primary screen (AID 1645843;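 active means z-score of at least 1.8 in each of two replicates, scored against plate mean and spread of sample wells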;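 further: positive z means more ATP and so rescue of galactose-driven cybrid death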). Conditions: complex I mutant cybrid cells, 72 h, stronger effect = higher value.

As usually defined, the inhibition is the change of the read-out against control, counted positive when it falls. As a reminder, the viability is a per cent measure of how many cells are alive, often set against a control. In general, remaining activity refers to the signal under treatment as a percentage of the control signal.

Sequence of Calcium-dependent protein kinase 1 (Plasmodium falciparum (isolate 3D7)) (P62344 whole entry, looked up): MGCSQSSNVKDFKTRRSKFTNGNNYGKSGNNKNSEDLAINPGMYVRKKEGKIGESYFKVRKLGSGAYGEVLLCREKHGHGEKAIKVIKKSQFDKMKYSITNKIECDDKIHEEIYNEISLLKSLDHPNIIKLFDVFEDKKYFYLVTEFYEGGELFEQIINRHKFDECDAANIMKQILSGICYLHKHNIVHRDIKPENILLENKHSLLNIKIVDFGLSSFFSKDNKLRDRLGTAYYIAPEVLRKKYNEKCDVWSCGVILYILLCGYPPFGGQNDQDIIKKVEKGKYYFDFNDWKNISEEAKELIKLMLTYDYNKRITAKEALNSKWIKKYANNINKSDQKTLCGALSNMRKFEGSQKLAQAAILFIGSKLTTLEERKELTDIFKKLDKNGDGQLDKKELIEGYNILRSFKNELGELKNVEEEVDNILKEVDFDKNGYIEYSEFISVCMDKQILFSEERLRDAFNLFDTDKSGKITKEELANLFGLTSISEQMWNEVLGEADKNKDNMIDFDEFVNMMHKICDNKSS
Sequence of Mitogen-activated protein kinase 7 (Homo sapiens) (Q13164 whole entry, looked up, the tested form may be a part): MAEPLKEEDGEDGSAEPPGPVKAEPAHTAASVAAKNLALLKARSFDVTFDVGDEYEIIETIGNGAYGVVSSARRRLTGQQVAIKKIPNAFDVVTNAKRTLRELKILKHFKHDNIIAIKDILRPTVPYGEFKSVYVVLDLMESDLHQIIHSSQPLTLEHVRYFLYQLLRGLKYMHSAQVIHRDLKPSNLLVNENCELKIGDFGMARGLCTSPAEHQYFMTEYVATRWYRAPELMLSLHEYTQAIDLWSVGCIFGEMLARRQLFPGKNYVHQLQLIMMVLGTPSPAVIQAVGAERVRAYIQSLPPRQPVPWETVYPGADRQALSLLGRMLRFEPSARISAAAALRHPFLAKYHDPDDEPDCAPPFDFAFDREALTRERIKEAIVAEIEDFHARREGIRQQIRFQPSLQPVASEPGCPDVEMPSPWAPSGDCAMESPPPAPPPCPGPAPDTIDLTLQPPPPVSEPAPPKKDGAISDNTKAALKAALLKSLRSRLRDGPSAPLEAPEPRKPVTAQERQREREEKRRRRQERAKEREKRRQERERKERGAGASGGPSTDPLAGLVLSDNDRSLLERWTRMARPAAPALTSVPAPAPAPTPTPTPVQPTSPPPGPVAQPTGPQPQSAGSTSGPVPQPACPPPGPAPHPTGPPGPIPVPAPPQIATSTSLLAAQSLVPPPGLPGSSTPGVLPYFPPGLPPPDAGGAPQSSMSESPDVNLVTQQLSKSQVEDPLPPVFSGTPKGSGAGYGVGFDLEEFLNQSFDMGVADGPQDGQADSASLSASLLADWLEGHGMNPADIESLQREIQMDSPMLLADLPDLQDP
Sequence of 6-phosphogluconate dehydrogenase, decarboxylating (Homo sapiens) (P52209 whole entry, looked up): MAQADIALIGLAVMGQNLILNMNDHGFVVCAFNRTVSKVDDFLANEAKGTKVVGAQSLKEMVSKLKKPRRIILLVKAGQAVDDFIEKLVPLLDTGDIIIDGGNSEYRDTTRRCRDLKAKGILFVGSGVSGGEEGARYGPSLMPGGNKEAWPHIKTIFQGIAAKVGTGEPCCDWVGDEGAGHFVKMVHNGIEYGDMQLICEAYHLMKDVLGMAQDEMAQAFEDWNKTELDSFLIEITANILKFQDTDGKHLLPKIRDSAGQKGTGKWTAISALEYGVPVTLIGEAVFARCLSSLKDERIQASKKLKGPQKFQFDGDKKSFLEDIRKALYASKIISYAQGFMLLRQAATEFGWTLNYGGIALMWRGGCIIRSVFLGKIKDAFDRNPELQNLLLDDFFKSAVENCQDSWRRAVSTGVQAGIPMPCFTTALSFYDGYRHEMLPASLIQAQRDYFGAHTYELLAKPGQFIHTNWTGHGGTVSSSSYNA
Sequence of Protein kinase 7 (PK7), Plasmodium falciparum 3D7 (PF3D7_0213400) (Q7YTF7 1-343): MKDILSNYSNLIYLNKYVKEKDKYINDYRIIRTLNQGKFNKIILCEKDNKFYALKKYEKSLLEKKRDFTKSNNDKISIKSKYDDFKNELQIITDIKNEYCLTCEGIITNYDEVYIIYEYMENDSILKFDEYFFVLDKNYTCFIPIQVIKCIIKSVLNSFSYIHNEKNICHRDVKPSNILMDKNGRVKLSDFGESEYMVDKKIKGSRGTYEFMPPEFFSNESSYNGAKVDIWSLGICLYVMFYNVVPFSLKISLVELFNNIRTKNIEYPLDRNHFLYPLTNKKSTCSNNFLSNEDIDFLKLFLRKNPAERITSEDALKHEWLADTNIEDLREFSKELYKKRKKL
Sequence of L-lactate dehydrogenase (Plasmodium falciparum (isolate CDC / Honduras)) (Q27743 whole entry, looked up): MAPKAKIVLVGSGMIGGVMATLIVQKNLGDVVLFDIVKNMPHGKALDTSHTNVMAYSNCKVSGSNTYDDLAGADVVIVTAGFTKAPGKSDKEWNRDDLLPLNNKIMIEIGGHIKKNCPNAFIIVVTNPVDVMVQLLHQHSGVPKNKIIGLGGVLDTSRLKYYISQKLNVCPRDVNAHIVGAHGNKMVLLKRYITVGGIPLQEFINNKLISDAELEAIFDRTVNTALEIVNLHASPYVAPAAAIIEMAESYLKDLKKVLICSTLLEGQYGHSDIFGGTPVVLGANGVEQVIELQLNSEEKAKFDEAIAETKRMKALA
Sequence of Calcium-dependent protein kinase 4 (Plasmodium falciparum (isolate 3D7)) (Q8IBS5 whole entry, looked up): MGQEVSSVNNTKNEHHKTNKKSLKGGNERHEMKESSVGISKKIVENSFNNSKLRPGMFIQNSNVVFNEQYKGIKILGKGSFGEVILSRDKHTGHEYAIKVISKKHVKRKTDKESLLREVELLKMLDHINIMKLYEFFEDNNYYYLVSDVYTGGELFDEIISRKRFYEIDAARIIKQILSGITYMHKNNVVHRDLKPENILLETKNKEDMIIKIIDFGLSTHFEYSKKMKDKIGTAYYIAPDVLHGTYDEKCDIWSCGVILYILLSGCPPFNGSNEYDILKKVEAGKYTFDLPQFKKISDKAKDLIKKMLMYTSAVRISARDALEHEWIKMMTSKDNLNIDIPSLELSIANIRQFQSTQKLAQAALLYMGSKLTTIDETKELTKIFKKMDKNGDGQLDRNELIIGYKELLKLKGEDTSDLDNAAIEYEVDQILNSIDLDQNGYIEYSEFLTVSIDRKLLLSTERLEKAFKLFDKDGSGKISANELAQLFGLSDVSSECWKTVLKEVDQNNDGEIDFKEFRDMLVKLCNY
Sequence of Plasmodium falciparum protein kinase 6 (PK6, PF3D7_1337100) (Q8IDW1 1-305): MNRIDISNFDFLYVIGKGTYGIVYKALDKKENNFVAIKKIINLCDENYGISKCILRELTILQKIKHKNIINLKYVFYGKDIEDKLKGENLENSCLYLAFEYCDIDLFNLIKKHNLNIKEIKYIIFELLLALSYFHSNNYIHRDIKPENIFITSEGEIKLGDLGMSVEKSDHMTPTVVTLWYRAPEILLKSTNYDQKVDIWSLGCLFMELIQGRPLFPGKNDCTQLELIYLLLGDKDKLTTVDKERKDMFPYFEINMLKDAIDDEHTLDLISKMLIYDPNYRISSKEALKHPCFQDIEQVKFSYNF
Sequence of NAD(+) hydrolase SARM1 (Homo sapiens) (Q6SZW1 whole entry, looked up, the tested form may be a part): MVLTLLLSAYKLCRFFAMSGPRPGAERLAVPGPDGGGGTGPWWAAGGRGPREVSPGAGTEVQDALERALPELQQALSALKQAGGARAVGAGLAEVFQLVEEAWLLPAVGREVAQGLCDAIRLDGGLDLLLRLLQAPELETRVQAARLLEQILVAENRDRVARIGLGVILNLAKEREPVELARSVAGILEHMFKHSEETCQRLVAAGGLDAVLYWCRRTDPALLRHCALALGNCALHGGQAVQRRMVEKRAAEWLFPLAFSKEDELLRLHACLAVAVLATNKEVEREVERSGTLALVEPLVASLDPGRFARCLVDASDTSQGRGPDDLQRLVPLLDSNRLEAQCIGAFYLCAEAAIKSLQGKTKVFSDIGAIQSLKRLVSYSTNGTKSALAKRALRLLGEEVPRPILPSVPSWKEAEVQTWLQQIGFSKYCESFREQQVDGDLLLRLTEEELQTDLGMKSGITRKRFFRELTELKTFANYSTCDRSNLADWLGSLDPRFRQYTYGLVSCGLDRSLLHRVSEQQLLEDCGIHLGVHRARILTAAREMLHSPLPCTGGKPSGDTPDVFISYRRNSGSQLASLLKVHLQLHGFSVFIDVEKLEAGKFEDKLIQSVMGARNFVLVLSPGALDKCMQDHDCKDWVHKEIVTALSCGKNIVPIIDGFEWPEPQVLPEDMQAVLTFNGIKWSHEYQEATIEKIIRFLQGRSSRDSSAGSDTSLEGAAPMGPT

Consider `CC[C@H]1CN2CC[C@H]1C[C@@H]2[C@@H](O)c1ccnc2ccc(OC)cc12`, for which the growth inhibition was 95% (active) in experiment [1] and 100% (active) in [4]. The inhibition in [2] was -3% (inactive); in experiment [3] it was 1% (inactive); in experiment [5], 5.31% (inactive). The result in experiment [6], in experiment [7], in [8] and in experiment [9] was inactive. The remaining NAD in experiment [10] is 10 nM (inactive). For the same compound, the luciferase signal in [11] was 16 AU (inactive).
As for `COc1ccc(C[C@H]2NC[C@H](O)[C@H]2OC(C)=O)cc1`, the inhibition was 72.2% in [12], 39% (inactive) in experiment [2], 6% (inactive) in experiment [3] and -19.6% (inactive) in experiment [5]. The score in experiment [13] turned out to be 0.1. In [14], this compound gave a rescue above control of 20.1. Also, the cytochrome c release ratio in [15] is 0.83. In experiment [16], this compound returned an inhibition of aggregation of 100%. For the same compound, in experiment [17], the glutamate uptake change is -57.2%. In [18], this compound displayed an aggregation suppression score of 0.0246. Moreover, the growth inhibition in [1] is 98% (active); in [4] it was 100% (active). Moreover, in experiment [19], the parasite load remaining is -43.5% (inactive) and -0.655% (inactive). In experiment [19], the viability is 60.3% and 76.2%. Also, the result in experiment [6], in [7], in experiment [8] and in experiment [9] was inactive. Besides, the red/green cell ratio (normalised) in experiment [20] (actives lie on both sides) is 0.63 (inactive). The values for the normalised cell number in experiment [20] (measured here: epithelial PC-3E GFP cell survival) and in experiment [20] (measured here: mesenchymal TEM4-18 mCherry cell survival) were 0.16 and 0.1, respectively. In experiment [21], the remaining activity is 125% (inactive). In experiment [22], the activity remaining was 92.2% (inactive). In addition, the fold change was 0.919 (inactive) and 1.04 (inactive) in experiment [23] (stronger effect = lower value); 1.66 in experiment [23] (measured here: relative caspase fold change +Dox/-Dox). Besides, the cell count in [23] (measured here: total cells with miR-34 induction, stronger effect = lower value) is 1170 and 1230; in [23] (measured here: total cells without miR-34 induction), 1270 and 1190. For the same compound, the fold fluorescence in experiment [24] was 11.2 [at 188.5 µM] (inactive). The luciferase signal in experiment [11] was 16 AU (inactive). The z-score in experiment [25] was -0.88 (inactive).
